An excerpt weighted towards active compounds, which were near 1.1% of everything screened.
COUP-TFII inh: NR2F2 (human) inhibition, primary screen. P24468. HEK293T NGFI-A luciferase reporter, luminescence. actives 0.7% (n = 370,000). inhibition, % at 8.6 µM;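 active = inhibition above a per-plate cutoff, mean inhibition of test wells between control levels plus 3 SD, cut at about 38% in these data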;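 also: cells cotransfected with COUP-TFII expression vector driving the NGFI-A reporter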
SRC3 inh: human NCOA3 inhibition. Q9Y6Q9. HEK293 GAL4-SRC3 luciferase reporter, luminescence. inhibition, % at 3.6 µM. actives 0.17% (n = 360,000). AID 588352;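 active = inhibition above a per-campaign cutoff, the mean of all compounds plus 3 SD, cut at about 60% in these data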;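 also: higher means less SRC3-driven luciferase light from the GAL4 reporter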
NCOA2 inhibitor: inhibits human steroid receptor coactivator 2 | HEK293 GAL4-SRC2 luciferase reporter, luminescence | actives 0.17% (n = 370,000) | Q15596 | AID 651957 | inhibition, % at 9 µM;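 active = inhibition above the mean inhibition of all tested compounds plus 3 SD, set per campaign, cut at about 52% in these data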
SRC1 inh: inhibitors of human steroid receptor coactivator 1 (SRC1); Q15788; HEK293 GAL4-SRC1 luciferase reporter, luminescence; inhibition, % at 3.6 µM; actives 0.12% (n = 360,000); AID 588354;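 active = inhibition above the campaign mean plus 3 SD, with each screening campaign given its own cutoff, cut at about 60% in these data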
GalR3 antagonist: human GalR3 antagonism. O60755. HEK293 GalR3-CNG cAMP membrane potential fluorescence; galR3 body fused to GalR1 C-terminus. inhibition, % at 3 µM. actives 0.44% (n = 360,000);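 active = inhibition above the screen-wide average plus 3 SD, cut at about 13% in these data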;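 also: forskolin and galanin both at EC90 stimulate the cells; cAMP rise reported by CNG channel membrane potential dye signal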
LRH-1 inv ag: inverse agonists of human LRH-1 (NR5A2) | inhibition, % at 3.6 µM | O00482 | actives 0.13% (n = 360,000) | HEK293T StAR-luciferase reporter, LRH-1 transfected, 24 h;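 active = inhibition above the mean inhibition of all tested compounds plus 3 SD, cut at about 73% in these data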
Target sequence (O00482 whole entry, looked up): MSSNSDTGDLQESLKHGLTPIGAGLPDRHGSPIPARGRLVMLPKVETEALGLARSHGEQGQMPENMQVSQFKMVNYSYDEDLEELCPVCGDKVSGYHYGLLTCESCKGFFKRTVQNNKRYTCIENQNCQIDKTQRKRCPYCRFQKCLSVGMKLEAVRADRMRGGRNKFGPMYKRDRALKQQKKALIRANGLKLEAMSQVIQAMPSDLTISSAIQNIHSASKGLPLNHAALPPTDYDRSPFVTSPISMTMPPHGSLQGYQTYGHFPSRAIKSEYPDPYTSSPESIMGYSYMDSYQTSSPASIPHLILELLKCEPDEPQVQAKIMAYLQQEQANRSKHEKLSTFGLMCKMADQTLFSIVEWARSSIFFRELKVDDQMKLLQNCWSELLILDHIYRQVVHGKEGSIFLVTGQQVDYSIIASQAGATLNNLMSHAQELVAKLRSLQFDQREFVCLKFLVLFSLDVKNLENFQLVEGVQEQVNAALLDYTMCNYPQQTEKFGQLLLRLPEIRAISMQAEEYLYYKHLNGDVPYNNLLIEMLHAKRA
GalR3 conf: confirmation of human galanin receptor 3 antagonists; shares compounds with GalR3 antagonist; HEK293 GalR3 CNG cAMP biosensor, membrane potential fluorescence; galR3 fused to GalR1 carboxy tail; challenged with forskolin and galanin at EC90; inhibition, % at 3 µM; actives 59% (n = 1,600); AID 652245;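 active = inhibition above the primary screen's cutoff, the mean inhibition of all screened compounds plus 3 SD, cut at about 13% in these data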
HEK-CNG parental: parental cell agonism counter-screen for GalR3 antagonists; shares compounds with GalR3 antagonist; HEK293-CNG parental cells, cAMP membrane potential fluorescence; normalised: DMSO wells 0%, forskolin wells 100%; activation, % at 3 µM; actives 10% (n = 1,600); AID 652268; in the data active = activation above about 1.3%
Numbers stand for hits; n = inactive; x = no result shown.

SMILES | COUP-TFII inh | SRC3 inh | NCOA2 inhibitor | SRC1 inh | GalR3 antagonist | LRH-1 inv ag | GalR3 conf | HEK-CNG parental
CCOc1cc(C2c3c(-c4ccccc4)n[nH]c3C(=O)N2c2ccc(C(=O)O)cc2)ccc1O (stereo not drawn) | n | n | n | n | n | n | x | x
CCn1nnnc1SCC(=O)Nc1ccc(F)cc1 | n | n | n | n | 14.2 | n | 71.0 | n
CCNc1nc(CN2CCCCC2)nc2scc(-c3ccccc3)c12 | n | n | n | n | 19 | n | 22 | 5.7
COCCn1nnnc1C(C(C)C)N(Cc1ccccc1)Cc1cc2cc(OC)ccc2[nH]c1=O (stereo not drawn) | n | n | n | n | 65 | n | 60 | n
Cc1ccc2[nH]c(=O)c(CN(Cc3nnnn3C3CCCC3)C3CCCCC3)cc2c1 | n | n | n | n | 14 | n | n | n
COc1ccc(CNC(=O)COC(=O)c2n[nH]c3ccccc23)cc1 | n | n | n | n | n | n | x | x
Clc1cccc(CN2CCCCCC2)c1 | n | n | n | n | n | n | x | x
CCC(C)(C)n1nnnc1CN(Cc1cc2cc(OC)c(OC)cc2[nH]c1=O)C1CCCC1 | n | n | n | n | 18 | n | n | n
C=CCn1cc(C(C)=O)c(=O)[nH]c1=O | n | n | n | n | n | n | x | x
COc1ccc(-c2cc(N)n(S(=O)(=O)c3c(F)c(F)c(F)c(F)c3F)n2)cc1OC | n | n | n | n | 54 | n | 60 | n
CC(=O)Nc1ccc(Br)c2ccccc12 | n | n | n | n | n | n | x | x
Cc1cc(C)c2cc(C=O)c(Cl)nc2c1 | n | n | n | n | 15 | n | 40 | 2.7
COc1ccc(-c2c3c(cc4ncn(Cc5ccccc5)c24)COC3=O)cc1 | n | n | n | n | 27 | n | 52 | n
COc1cccc(C2=NN(C(=O)c3cccs3)C(O)(C(F)(F)F)C2)c1 (stereo not drawn) | n | n | n | n | 13.2 | n | n | n
Nc1nc2c(C(=O)N3CCOCC3)nnn2c2ccccc12 | n | n | n | n | n | n | x | x
COc1ccc2[nH]c(=O)c(CN(Cc3ccco3)C(c3nnnn3Cc3ccccc3)C(C)C)cc2c1 (stereo not drawn) | n | n | n | n | 13 | n | n | n
O=C1NC(=Nc2ccccc2Cl)S/C1=C\c1ccc(C(=O)O)cc1 | n | n | n | n | n | n | x | x
COc1ccc(-c2cc(-c3n[nH]c(=S)n3-c3cccc4ccccc34)[nH]n2)cc1 | n | n | n | n | 52 | n | 49 | n
NC(=O)CC(NC(=O)Cc1cccc2ccccc12)c1ccc(NCCN2CCCC2)c([N+](=O)[O-])c1 (stereo not drawn) | n | n | n | n | n | n | x | x
Cc1oc(C(C)(C)C)cc1-c1cc(NC(=O)c2ccc([N+](=O)[O-])cc2)n[nH]1 | n | n | n | n | n | n | x | x
Cn1ccnc1SCC(=O)n1c2c(c3ccccc31)CCCC2 | n | n | n | n | n | n | x | x
Cc1c(C)n(CCc2ccccc2)c2ncnc(NCCO)c12 | n | n | n | n | n | n | x | x
Cc1cc(C)n2nc(C(=O)N3CCCC(CNS(=O)(=O)c4cccs4)C3)cc2n1 (stereo not drawn) | n | n | n | n | n | n | x | x
CCN(CC(=O)Nc1ccc(NC(C)=O)cc1)CC(=O)Nc1ccccc1C(=O)c1ccccc1 | n | n | n | n | 16.7 | n | n | n
COc1cc([N+](=O)[O-])cc(/C=N/NC(=O)c2cncc(Br)c2)c1O | n | n | n | n | 25 | n | 38 | n
Nc1nnc(SCC(=O)NCCOc2ccccc2)s1 | n | n | n | n | 18 | n | n | n
N#C/C(=C\c1ccccc1)C(=O)Nc1nncs1 | n | n | n | n | 16 | n | n | n
